Source: PubChem BioAssay (NCATS)
Records with an inconclusive call do not appear. Entries that show only a call come without a potency. Unmarked numbers belong to inactive results. The source made the active and inactive calls. Calls follow the shape of the dose curve; as a rule, active = well fitted inhibition curve with a large enough effect; inconclusive = small, poorly fitted or top-dose-only effect; inactive = flat fitted curve, though single readings scatter.

Columns and labels:
Experiment in all cases: qHTS profiling for inhibitors of Plasmodium falciparum proliferation (AID 504749); also: nearly all actives have a fitted effect of over 60% in size
Conditions in all cases: P. falciparum in erythrocytes, SYBR Green DNA, 72 h; series mostly up to 28.7 µM
[1] = test system: CP247
Summary of the method: (§1)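 SYBR Green fluorescence of parasite DNA, read after lysis and overnight dark incubation, measured growth over 72 h in erythrocyte culture at 0.3% parasitemia and 2.5% hematocrit. Data normalised to DMSO and 0.29 uM artemisinin, with plate-drift correction.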

[2] = test system: CP250
Summary of the method: as §1

[3] = test system: CP252
Summary of the method: as §1

[4] = test system: CP256
Summary of the method: as §1

[5] = test system: CP262
Summary of the method: as §1

[6] = test system: CP266
Summary of the method: as §1

[7] = test system: CP268
Summary of the method: as §1

[8] = test system: CP269
Summary of the method: as §1

[9] = test system: CP291
Summary of the method: as §1

[10] = test system: CP297
Summary of the method: as §1

[11] = test system: CP305
Summary of the method: as §1

[12] = test system: CP315
Summary of the method: as §1

[13] = test system: CP325
Summary of the method: as §1

[14] = test system: CP329
Summary of the method: as §1

[15] = test system: DFO2036
Summary of the method: as §1

[16] = test system: DIV14
Summary of the method: as §1

[17] = test system: DIV17
Summary of the method: as §1

[18] = test system: Dd2
Summary of the method: as §1

[19] = test system: FAB9
Summary of the method: as §1

[20] = test system: GB4
Summary of the method: as §1

[21] = test system: ICS
Summary of the method: as §1

[22] = test system: JCK
Summary of the method: as §1

[23] = test system: N140
Summary of the method: as §1

[24] = test system: P94_40
Summary of the method: as §1

[25] = test system: PAD
Summary of the method: as §1

[26] = test system: PC15
Summary of the method: as §1

[27] = test system: PC49
Summary of the method: as §1

[28] = test system: SC27B
Summary of the method: as §1

[29] = test system: TAB109
Summary of the method: as §1

[30] = test system: W2
Summary of the method: as §1
Potency is read from the fitted curve at half-maximal effect.

`C[C@]12CC[C@H]3c4ccc(O)cc4CC[C@@H]3[C@H]1CC[C@@H]2OC(=O)CCC1CCCC1` was tested, and the Potency [1] was “inactive”, the Potency [2] was “inactive” and the Potency [3] was “inactive”. For the same compound, the Potency [4] was “inactive”, the Potency [5] was “inactive” and the Potency [6] was “inactive”. For the same compound, the Potency [7] was “inactive”, the Potency [8] was “inactive” and the Potency [9] was “inactive”. For the same compound, the Potency [10] was “inactive”, the Potency [11] was “inactive” and the Potency [12] was “inactive”. The Potency [13] was “inactive”, the Potency [14] was “inactive” and the Potency [15] was “inactive”. For the same compound, the Potency [16] was 9.53 µM (active), the Potency [17] was 10.7 µM (active) and the Potency [18] was 14.1 µM (active). The Potency [19] was “inactive”, the Potency [20] was 12 µM (active) and the Potency [21] was 3.16 µM (active). The Potency [22] was “inactive”, the Potency [23] was 12.6 µM (active) and the Potency [24] was “inactive”. The Potency [25] was 10 µM (active), the Potency [26] was 12.6 µM (active) and the Potency [27] was “inactive”. For the same compound, the Potency [28] was “inactive”, the Potency [29] was “inactive” and the Potency [30] was 9.53 µM (active).
